Laboratory results taken from the supplement of paper PMC11417369.
The full ranking holds about 25,000 sequences; the median of “ln(normalized median fluorescence intensity)” is about 6.7, and the highest 2% start at about 10. Only a selection was taken, and the highest values are over-represented in it overall.

System: PfHDP1 homeodomain (GST-tagged)
Assay: gcPBM binding intensity (ln(normalized median fluorescence intensity)); higher = stronger DNA binding
In short: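 Using an Agilent 4 × 180k array, primer-extended double-stranded 36-bp intergenic genomic probes and negative controls were exposed for 1 h to GST-fused P. falciparum DNA-binding domains expressed in E. coli. Binding was carried out in 1× PBS with 1% milk, 0.2 mg/ml BSA, 0.5% salmon testes DNA and 0.03% Triton X-100, and protein was detected with Alexa488 anti-GST antibody and a 488 nm scan. Binding intensity is the highest Masliner-normalised natural-log median intensity across replicate spots of either probe orientation.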

Sequence	gcPBM binding intensity (ln)
ATATTTAAATAATATTCACACACAAAATTATATTTT [CACACA_site7955]	6.44
ATAATAAAATGGAGAGTGCATACATGTTTATTTTAT	7.7
TATATATATATAAGATGTACCCTTTGAAATAATAAT [XGTACX_site7215]	8.66
ATATTTTATTTAATTACACACAATATTGCAATTTGT [CACACA_site669]	8.74
ACAAAAAAATAAGGTGCACACAAAAAAAAAAAAAAA [CACACA_site8171]	9.22
TAAGAAATAAATAGTACACACATAGACACCCACCCA [CACACA_site8429]	7.64
TATACATACTCACCCACACACAAAAAAAAAAAAAAA [CACACA_site862]	6.43
TATTCAACATAATATGCACACAAAAATTATGGAACG [CACACA_site8660]	9.99
TAGTTTTTATATAGCACACATATTGTGATTATGTAT [CACACA_site1196]	6.83
ATTTAAGATTTAATCACACACATATATATTATATAC [CACACA_site2907]	6.55
AAAAACTTAATATTCACACATATATATATATATATA [CACACA_site5240]	9.48
TAATTTCTTATGTAGTGTACAAATAATATATGATAT [XGTACX_site597]	6.39
TATATATATATATGAGTGCATATGTGTAATATAAAA	9.65
TTATATAAAGAATGTACACACAGAAATGCACCCACA [CACACA_site2282]	9.38
ATAAAAATTTATATATGTACTTAATTTTTAATTTTT [XGTACX_site7482]	5.98
TATATGTAATATTATACATGCATACATAATATATAT [TGCATGCA_site558]	6.52
TTTTTATGTGTATATTATTACATTTACATCTTTAAC [CACACA_negctrl_site1676]	6.64
ATTCTATTATCCTTTGCACACAAAATAAATGAAAAA [CACACA_site3030]	9.63
TAAAATAAAAAGTTTACACACATATATAATTTTAAT [CACACA_site662]	6.24
ATATATGATGTATTTGTGCACATATATATATTATTA [GTGCAC_site9471]	10.7

Sequence	gcPBM binding intensity (ln)
GTTTATTTATTTTATGTGCACATATAACAAAAAAAA	10.7
CAAAAAAAGAAAGCTACACACATTTATGTGCTATAT [CACACA_site2777]	6.72
TAATTATGCGGACACACACACACACCCAACTAAAAA [CACACA_site5427]	6.81
AAATTAATACATTATTGTACTTTTCATGTGCAGAAA [XGTACX_site8284]	8.11
AATTATATTTAGTATATGCACACTTTATGTTTGTTA [CACACA_site2025]	9.36
TACTTTTTAGGAAAGTGTACAAGCATATAAGGAATA [XGTACX_site2834]	6.83
AGCCATATCTTTTTTGCACACACTACAATAAAACAA [CACACA_site1650]	10.1
TATAATAAATCATATGCATGTTGAAAAAAAAAAAAA [TGCATGCA_site923]	6.46
AATATATCAAAAATGATGACATAAATATATTAATTT [GTGCAC_negctrl_site530]	6.13
GAAAACGTTTGAAGTTGTACATATGTATAAAAAGAA [XGTACX_site2304]	7.74
TAGAAATATATAAATTGTACATGTTTGTATAATATA [XGTACX_site2097]	6.44
TTCTTTGTAGTATATTAACACACAACTGTTTATAAT [CACACA_site9305]	6.67
ACTAAACTTTTATGTACACACATATAACATTAATTT [CACACA_site5276]	6.98
AAAAATAAAGGGTGTGCACACAAAAATATATATATA [CACACA_site1727]	10.7
AATTTTATTCATTGAGCACACAAAATAAATTATCAA [CACACA_site9079]	6.73
TTTGTTCTTTTTGAAGTGCACTGAAATATAACAAAA	10.9
TTTTTTATTCTTTTTGCACACAGGAAATTTACAGAT [CACACA_site1090]	10.6
CAGTTTACTAATATTGCACACGAATATGAAAAAGAG [CACACA_site8941]	9.89
TTCTTAAGGAACGAACGTACAGAATAAAAAGTAAAA [XGTACX_site4294]	6.61
ACATAATTATTATGCACACATATTTTTATGTATTTA [CACACA_site698]	10.2

Sequence	gcPBM binding intensity (ln)
TAGACAAAATATAATGCACACTATTATTTTTATTTA [CACACA_site5508]	10.4
CAATGCTTTATCAATACATGCATATATATAGAAATA [TGCATGCA_site857]	6.46
TTTTTTATTATTATGTGTACGAATATGTGCATATAA [XGTACX_site1364]	9.93
ATTGAAAAACCGTTTAGTACATATCATCACGTTTGT [XGTACX_site1295]	6.04
GTTCTTTCAAATTATACACACCAAAAAAAAAAAAAA [CACACA_site5660]	6.62
ATTAAGTACTAAAAAGTGCAGTTCGGTACTGTGCTT [GTGCAC_site9755]	6.42
TAACTTAATATTAATGCACACAATTTATATATATAT [CACACA_site3903]	10.4
TACATATTGCACAAATAAAAAAGAACAAAAAAAAAA [CACACA_negctrl_site1200]	10.9
TATAACCGAATGTGTACACAAAATAATGTTATATAT [CACACA_site5627]	7.77
ATAAAAAAAAATATTTGTACACATATTTATATATTA [XGTACX_site8147]	6.56
TTTTGTACAAAAATAATGCACACTATATCAAGTTTT [CACACA_site3595]	10.4
TATATATATATATGTACACACATCAATCATATTAAC [CACACA_site1946]	9.26
AATTAATGGCTAAAGGTGCACAATATATATATTACA	9.84
AATTTTATTACTTTTACACACCTATATATCATTCAT [CACACA_site7525]	6.91
CACCCGCACGTATTTGCACACATTGCCACGTAATTA [CACACA_site5786]	10.7
TATATATATGAGTATACACACCTGATAAAGGTATAT [CACACA_site5462]	6.87
CATGCTACATCTTATTGTACTTATCTAATGTTAGTA [XGTACX_site1863]	6.75
TAGTATAATATGAACACACACACACGCACAAAAAAA [CACACA_site7035]	7.3
TATTTAACACCTTATACACACTTTCTTCCTTTTTTA [CACACA_site4590]	7.12
